Experiments:
Assay in all cases: thermal shift delta Tm vs DMSO control; higher = stronger stabilization (binding)
Details in all cases: 12.5 µM; protein concentration 2 µM
LOC_OS04G57630-cb004 = test system: LOC_OS04G57630-cb004
Summary of the method: (§1)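 Purified, E. coli-expressed rice kinase domain constructs were tested by differential scanning fluorimetry in 96-well plates: 19.5 μl of 2 μM kinase in 100 mM potassium phosphate pH 7.5, 150 mM NaCl, 10% glycerol, 5 × SYPRO Orange, plus compound in DMSO. Fluorescence was read from 25°C to 95°C at 0.05°C/s. Melting temperatures came from Boltzmann fits, and the shift is the triplicate mean relative to protein with DMSO alone.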

LOC_OS05G07850-cb002 = test system: LOC_OS05G07850-cb002
Summary of the method: as §1

LOC_OS05G16824-cb004 = test system: LOC_OS05G16824-cb004
Summary of the method: as §1

LOC_OS05G28520-cb001 = test system: LOC_OS05G28520-cb001
Summary of the method: as §1

LOC_OS05G30820-cb001 = test system: LOC_OS05G30820-cb001
Summary of the method: as §1

LOC_OS05G43570-cb004 = test system: LOC_OS05G43570-cb004
Summary of the method: as §1

LOC_OS06G16330-cb003 = test system: LOC_OS06G16330-cb003
Summary of the method: as §1

LOC_OS06G22820-cb001 = test system: T1, LOC_OS06G22820-cb001
T1 sequence (whole entry): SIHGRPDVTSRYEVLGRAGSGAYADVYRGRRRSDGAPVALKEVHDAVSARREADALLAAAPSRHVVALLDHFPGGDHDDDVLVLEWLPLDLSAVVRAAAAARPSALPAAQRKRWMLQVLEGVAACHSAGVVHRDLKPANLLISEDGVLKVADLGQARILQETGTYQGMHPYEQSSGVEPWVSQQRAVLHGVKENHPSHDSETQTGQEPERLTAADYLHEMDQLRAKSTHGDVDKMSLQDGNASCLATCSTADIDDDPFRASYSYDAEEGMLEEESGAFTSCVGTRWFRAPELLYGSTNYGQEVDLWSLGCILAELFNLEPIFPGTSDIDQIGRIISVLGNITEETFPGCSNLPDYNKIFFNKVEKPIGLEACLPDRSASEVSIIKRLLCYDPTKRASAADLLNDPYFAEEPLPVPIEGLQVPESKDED
Summary of the method: as §1

LOC_OS07G06570-cb004 = test system: LOC_OS07G06570-cb004
Summary of the method: as §1

LOC_OS07G07230-cb001 = test system: LOC_OS07G07230-cb001
Summary of the method: as §1

Sequence of LOC_OS06G16330-cb003 (as listed by the source): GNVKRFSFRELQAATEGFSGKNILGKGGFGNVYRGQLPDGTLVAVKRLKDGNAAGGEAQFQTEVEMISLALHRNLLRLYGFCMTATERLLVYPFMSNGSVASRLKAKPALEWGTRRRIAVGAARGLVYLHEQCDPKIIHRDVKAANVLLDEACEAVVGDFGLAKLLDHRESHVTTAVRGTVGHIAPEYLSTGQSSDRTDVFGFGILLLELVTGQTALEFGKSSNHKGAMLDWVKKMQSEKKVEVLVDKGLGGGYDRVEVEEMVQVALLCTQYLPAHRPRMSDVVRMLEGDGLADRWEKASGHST

Compound	thermal shift delta Tm (LOC_OS04G57630-cb004) [°C]	thermal shift delta Tm (LOC_OS05G07850-cb002) [°C]	thermal shift delta Tm (LOC_OS05G16824-cb004) [°C]	thermal shift delta Tm (LOC_OS05G28520-cb001) [°C]	thermal shift delta Tm (LOC_OS05G30820-cb001) [°C]	thermal shift delta Tm (LOC_OS05G43570-cb004) [°C]	thermal shift delta Tm (LOC_OS06G16330-cb003) [°C]	thermal shift delta Tm (LOC_OS06G22820-cb001) [°C]	thermal shift delta Tm (LOC_OS07G06570-cb004) [°C]	thermal shift delta Tm (LOC_OS07G07230-cb001) [°C]
CCCCCCCCCCCCCCCCOP(=O)([O-])OCC[N+](C)(C)C [Miltefosine]	-0.37	-1.01	-3.83	-3.02	-0.84	-1.92	-5.12	-0.23	-2.61	-2.12
CC#CC(=O)N1CCC[C@H]1c1nc(-c2ccc(C(=O)Nc3ccccn3)cc2)c2c(N)nccn12 [Acalabrutinib (ACP-196)]	0.54	1.21	-2.72	0.31	0.59	0.02	0.81	0.52	1.01	0.32
COC(=O)Nc1ccc(-c2nc(N3CCOCC3)c3cnn(C4CCN(C(=O)OC)CC4)c3n2)cc1	0.06	0.49	-0.54	-0.26	0.57	0.65	-0.2	0.4	0.99	-0.41
CS(=O)(=O)c1cccc(CNc2nc(Nc3ccc4c(c3)CCC(=O)N4)ncc2C(F)(F)F)c1	1.7	8.91	11.1	1.18	2.8	0.96	6.92	0.35	0.43	-0.39
CN(c1ccccc1CNc1nc(Nc2ccc3c(c2)CC(=O)N3)ncc1C(F)(F)F)S(C)(=O)=O	3.74	11.3	11.6	2.32	4	0.97	7.19	-0.04	1.23	0.27
C=CC(=O)N[C@H]1CCOC[C@H]1Nc1ncc2cc(-c3c(Cl)c(OC)cc(OC)c3Cl)ccc2n1	0.02	0.63		0.07	0	-0.08	-0.57	0.4	0.52	0.76
CC(C)(C)c1ccc(S(=O)(=O)/C=C/C#N)cc1	0.92	0.97		-0.58	-0.04	0.04	0.83	-0.39	0.39	-0.18
CN(C)S(=O)(=O)c1ccc2c(c1)/C(=C/c1cc3c([nH]1)CCCC3)C(=O)N2	1.35	7.38	-3.8	1.28	1.28	0.71		1.01	1.01	0.86
CCCCCCCCCCCCCCCCn1cc[n+](Cc2ccccc2)c1C	-3.77	0.19		-2.62	-1.41	-3.26	-4.53	-0.65	-1.18	-0.82
Cc1csc(-c2nnc(Nc3ccc(Oc4ncccc4-c4ccnc(N)n4)cc3)c3ccccc23)c1	0.49	6.74	1.04	0.38	0.85	0.03	3.12	0.66	0.09	0.17
CCC[C@H](NC(=O)/C(C#N)=C/c1cccc(Br)n1)c1ccccc1 [Degrasyn (WP1130)]	-2.22	-0.67		-0.84	0.52	-0.8	-2.97	0.49	-0.53	0.24
Cc1ccccc1CN1C2=NCCN2C(=O)C2=C1CCN(Cc1ccccc1)C2 [TIC10 Analogue]	-0.16	-0.89	-2.52	0.56	0.36	0.33	-0.41	0.74	1.19	0.09
CCn1c2ccccc2c2cc(Nc3ccnc(NCCCN4CCOCC4)n3)ccc21	0.23	3.68	-1.41	0.55	0.41	0.2	0.02	0.32	1.17	0.72
O=c1ncn2nc(Sc3ccc(F)cc3F)ccc2c1-c1c(Cl)cccc1Cl	0.07	0.12	0.83	0.17	0.49	0.49	-0.01	0.66	0.75	0.14
CC1(C)OC(=O)C=C[C@]2(C)[C@H]3CC[C@@]4(C)[C@H](c5ccoc5)OC(=O)[C@H]5O[C@]54[C@]3(C)C(=O)C[C@@H]12 [Obacunone]	-0.08	-0.17	0.73	0.17	0.18	0.33	-0.35	0.3	1.76	0.44
Cc1ccc(C(=O)Nc2ccc(CN3CCN(C)CC3)c(C(F)(F)F)c2)cc1C#Cc1cnc2[nH]ncc2c1 [GZD824 Dimesylate]	6.01	13.9	2.52	0.74	2.1	1.6	5.01	0.3	0.65	1.45
Cn1sc(=O)n(Cc2ccccc2)c1=O	-1.01	-2.47	4.99	1.84	0.45	0.04		0.72	0.43	-0.42
C[C@@H](NC(=O)c1ncnc(N)c1Cl)c1ncc(C(=O)Nc2cc(C(F)(F)F)c(Cl)cn2)s1	0.51	4.01	-2.64	1.62	0.73	0.28	0.58	0.53	1.4	0.05
Cc1ccccc1-n1c(Cn2nc(-c3cccc(O)c3)c3c(N)ncnc32)nc2cccc(C)c2c1=O		0.71	-1.12	0.91	0.79	0.31				1
O=C(O)c1cc(O)c2c(c1)[C@@H]([C@H]1c3cc(C(=O)O)cc(O)c3C(=O)c3c(O[C@@H]4O[C@H](CO)[C@@H](O)[C@H](O)[C@H]4O)cccc31)c1cccc(O[C@@H]3O[C@H](CO)[C@@H](O)[C@H](O)[C@H]3O)c1C2=O [Sennoside B]	-0.43	-1.7		2.58	0.73	1.55	-0.98	1.61	4.56	-0.03
Cn1cc(C2=C(c3ccc(Cl)cc3Cl)C(=O)NC2=O)c2ccccc21	0.28	2.36	0.19	2.17	0.49	0.84		1.02	2.2	0.68
Cc1[nH]c(/C=C2\C(=O)Nc3ccc(S(=O)(=O)N(C)c4cccc(Cl)c4)cc32)c(C)c1C(=O)N1CCN(C)CC1	0.72	9.11		0.18	0.55	-0.03	-6.47	1	0.23	0.81

— the supplement of paper PMC9694430
